From PubChem BioAssay (NCATS)
Values joined by “and” are separate entries in the source; they are usually repeats but may differ in a detail not shown here. Equal entries are not always repeated. Inconclusive results are not listed. Where a call stands in place of a potency, no number is given. Active and inactive are the calls of the source. Unless noted, the call rests on the fitted dose curve; in most records, active means well fitted curve in the direction sought with a large enough effect; inconclusive means small, poorly fitted or top-dose-only effect, or another doubt; inactive means no such curve, though single readings can be large; an effect the other way counts as inactive or inconclusive.

What was measured:
[1] = target: Ubiquitin carboxyl-terminal hydrolase 1 (Homo sapiens) (UniProt O94782); experiment: Inhibitors of USP1/UAF1: Pilot qHTS (AID 504865); further: nearly all actives have a fitted effect of over 35% in size; further: potency means the concentration at half of the fitted maximal effect;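 on activity change, negative = inhibition: rhodamine fluorescence freed from ubiquitin-rhodamine substrate followed over time; top concentration of the series differs between compounds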
Sequence of Ubiquitin carboxyl-terminal hydrolase 1 (Homo sapiens) (O94782 whole entry, looked up): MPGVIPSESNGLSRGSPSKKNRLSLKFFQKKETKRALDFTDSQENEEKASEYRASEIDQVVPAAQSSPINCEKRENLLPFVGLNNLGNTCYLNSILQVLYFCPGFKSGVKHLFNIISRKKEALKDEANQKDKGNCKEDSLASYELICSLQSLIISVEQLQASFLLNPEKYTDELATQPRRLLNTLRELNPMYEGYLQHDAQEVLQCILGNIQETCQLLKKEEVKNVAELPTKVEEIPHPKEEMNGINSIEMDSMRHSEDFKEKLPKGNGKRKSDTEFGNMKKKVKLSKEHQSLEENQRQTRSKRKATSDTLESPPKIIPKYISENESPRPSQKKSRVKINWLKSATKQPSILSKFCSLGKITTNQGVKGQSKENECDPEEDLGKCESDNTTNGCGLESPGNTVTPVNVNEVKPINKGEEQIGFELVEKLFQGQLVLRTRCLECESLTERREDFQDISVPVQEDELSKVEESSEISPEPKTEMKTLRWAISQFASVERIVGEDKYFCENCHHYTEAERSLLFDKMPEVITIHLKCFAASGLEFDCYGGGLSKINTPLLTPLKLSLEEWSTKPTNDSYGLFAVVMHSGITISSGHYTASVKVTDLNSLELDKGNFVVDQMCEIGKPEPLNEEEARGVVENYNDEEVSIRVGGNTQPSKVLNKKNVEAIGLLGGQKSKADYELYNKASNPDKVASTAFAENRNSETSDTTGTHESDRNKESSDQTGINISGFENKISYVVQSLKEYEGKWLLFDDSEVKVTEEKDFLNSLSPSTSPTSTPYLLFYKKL
Method in brief: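 In 50mM HEPES pH 7.8 containing 0.5mM EDTA, 1mM TCEP, 0.1 mg/ml BSA and 0.01% Tween-20, 1nM USP1/UAF1 is exposed to compound for 15 min, then Ub-Rho (150nM final) is added and fluorescence is read over time.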

[2] = target: Estrogen receptor (Homo sapiens) (UniProt P03372); experiment: qHTS assay for small molecule agonists of estrogen receptor alpha signaling (AID 588514; calls by dose curve; further: nearly all actives have a fitted effect of over 70% in size)
Sequence of Estrogen receptor (Homo sapiens) (P03372 whole entry, looked up): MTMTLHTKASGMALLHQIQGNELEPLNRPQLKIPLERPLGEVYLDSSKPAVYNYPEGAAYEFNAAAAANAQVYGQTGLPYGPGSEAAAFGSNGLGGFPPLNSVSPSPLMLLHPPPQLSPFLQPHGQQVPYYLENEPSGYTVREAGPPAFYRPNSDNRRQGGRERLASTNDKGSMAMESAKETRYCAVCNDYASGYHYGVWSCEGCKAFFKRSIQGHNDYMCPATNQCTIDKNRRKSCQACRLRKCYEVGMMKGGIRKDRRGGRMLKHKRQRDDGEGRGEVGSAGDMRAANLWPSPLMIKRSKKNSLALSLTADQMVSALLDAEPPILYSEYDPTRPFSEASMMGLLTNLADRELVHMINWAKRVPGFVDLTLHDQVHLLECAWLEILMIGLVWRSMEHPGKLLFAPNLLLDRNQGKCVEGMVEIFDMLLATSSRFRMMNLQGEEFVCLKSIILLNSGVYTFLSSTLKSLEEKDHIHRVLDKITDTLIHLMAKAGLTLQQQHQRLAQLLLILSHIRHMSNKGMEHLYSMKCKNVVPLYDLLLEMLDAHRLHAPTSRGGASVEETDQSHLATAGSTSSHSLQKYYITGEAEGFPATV
Method in brief: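 Efficacy is expressed against 20 nM 17-beta-estradiol (100%) and DMSO basal (0%); EC50 from Hill equation. Assay: beta-lactamase reporter in ER-alpha-UAS-bla HEK 293 cells, 18 h compound incubation, CCF4 detection.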

[3] = target: Androgen receptor (Homo sapiens) (UniProt P10275); experiment: qHTS assay for small molecule agonists of androgen receptor signaling (AID 588515; active means well fitted curve in the direction sought with a large enough effect in the signal ratio, with a control signal flat; the % refers to the signal ratio); details: AR-UAS-bla HEK293, beta-lactamase ratio, agonist 16 h; stronger effect = higher value
Sequence of Androgen receptor (Homo sapiens) (P10275 whole entry, looked up): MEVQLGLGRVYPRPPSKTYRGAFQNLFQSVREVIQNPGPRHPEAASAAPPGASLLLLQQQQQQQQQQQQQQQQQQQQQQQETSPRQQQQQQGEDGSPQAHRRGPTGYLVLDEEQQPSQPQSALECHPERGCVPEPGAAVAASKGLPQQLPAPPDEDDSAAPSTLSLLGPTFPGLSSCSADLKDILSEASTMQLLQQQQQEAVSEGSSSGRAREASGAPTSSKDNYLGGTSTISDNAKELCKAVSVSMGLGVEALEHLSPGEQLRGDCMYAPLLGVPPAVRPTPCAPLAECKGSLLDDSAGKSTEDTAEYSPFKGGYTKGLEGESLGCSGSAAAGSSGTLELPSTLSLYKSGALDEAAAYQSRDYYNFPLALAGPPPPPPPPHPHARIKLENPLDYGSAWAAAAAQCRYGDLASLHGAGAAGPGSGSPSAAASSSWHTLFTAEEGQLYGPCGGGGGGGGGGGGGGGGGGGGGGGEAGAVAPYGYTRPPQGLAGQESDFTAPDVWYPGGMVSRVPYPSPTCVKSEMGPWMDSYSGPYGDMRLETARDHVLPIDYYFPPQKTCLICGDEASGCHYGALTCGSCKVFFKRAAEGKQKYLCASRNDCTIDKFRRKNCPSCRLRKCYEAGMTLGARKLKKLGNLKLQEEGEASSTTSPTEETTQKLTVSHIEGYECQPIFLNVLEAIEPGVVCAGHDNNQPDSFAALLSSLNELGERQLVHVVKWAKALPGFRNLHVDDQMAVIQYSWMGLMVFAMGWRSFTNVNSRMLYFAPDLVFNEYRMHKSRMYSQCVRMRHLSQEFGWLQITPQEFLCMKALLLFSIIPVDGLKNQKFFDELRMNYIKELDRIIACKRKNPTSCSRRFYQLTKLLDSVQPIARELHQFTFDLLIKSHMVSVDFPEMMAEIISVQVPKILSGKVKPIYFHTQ
Method in brief: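 Stimulation of an AR-responsive β-lactamase reporter in GripTite HEK293 cells was measured after 16 h compound exposure at 37 °C, via CCF4 fluorescence after 2 h RT. EC50 from Hill fits, normalized to R1881 at 30 nM.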

[4] = target: Androgen receptor (Homo sapiens) (UniProt P10275); experiment: qHTS assay for small molecule antagonists of androgen receptor signaling (AID 588516; active means well fitted curve in the direction sought with a large enough effect in the signal ratio, with a control signal flat, not every such curve was filed as active; the % refers to the signal ratio)
Method in brief: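 Cells were plated and incubated 5 h, compounds added in titration, then R1881 (10 nM final) as agonist. After 16 h at 37 C, CCF4 substrate was loaded for 2 h at room temperature and fluorescence measured.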

[5] = target: Glucocorticoid receptor (Homo sapiens) (UniProt P04150); experiment: qHTS assay for small molecule antagonists of glucocorticoid receptor signaling (AID 588533; active means well fitted inhibition curve with a large enough effect in the signal ratio, with a control signal flat, not every such curve was filed as active; the % refers to the signal ratio;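 further: cells stimulated with 2 nM dexamethasone as agonist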)
Sequence of Glucocorticoid receptor (Homo sapiens) (P04150 whole entry, looked up): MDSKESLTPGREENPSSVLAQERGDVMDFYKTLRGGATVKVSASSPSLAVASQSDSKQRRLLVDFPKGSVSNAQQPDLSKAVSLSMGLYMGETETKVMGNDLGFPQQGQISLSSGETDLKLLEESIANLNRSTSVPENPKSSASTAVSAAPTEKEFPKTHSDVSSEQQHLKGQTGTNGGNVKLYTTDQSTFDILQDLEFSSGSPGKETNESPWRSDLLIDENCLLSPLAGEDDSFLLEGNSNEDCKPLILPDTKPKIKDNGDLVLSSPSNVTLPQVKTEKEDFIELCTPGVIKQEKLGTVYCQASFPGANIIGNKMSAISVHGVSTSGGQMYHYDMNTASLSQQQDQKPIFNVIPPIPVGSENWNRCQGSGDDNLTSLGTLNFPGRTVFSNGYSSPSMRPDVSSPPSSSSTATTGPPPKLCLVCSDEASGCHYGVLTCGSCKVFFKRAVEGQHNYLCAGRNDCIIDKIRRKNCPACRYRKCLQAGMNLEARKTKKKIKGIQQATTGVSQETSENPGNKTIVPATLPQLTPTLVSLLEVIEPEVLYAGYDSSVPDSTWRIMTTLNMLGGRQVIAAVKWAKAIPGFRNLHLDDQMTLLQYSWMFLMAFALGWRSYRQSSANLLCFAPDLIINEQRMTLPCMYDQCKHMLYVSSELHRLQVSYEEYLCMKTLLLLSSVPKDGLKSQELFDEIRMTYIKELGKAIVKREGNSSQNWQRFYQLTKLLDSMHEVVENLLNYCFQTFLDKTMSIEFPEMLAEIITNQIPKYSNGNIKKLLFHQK
Method in brief: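 Antagonist-mode qHTS: compound titrations added to GRE-bla HeLa cells, then dexamethasone 2 nM final; 18 h, 37 C. CCF4 FRET fluorescence normalized to dexamethasone and DMSO; IC50 from Hill fit.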

[6] = target: Peroxisome proliferator-activated receptor delta (Homo sapiens) (UniProt Q03181); experiment: qHTS assay for small molecule antagonists of peroxisome proliferator-activated receptor delta signaling (AID 588535; active means well fitted inhibition curve with a large enough effect in the signal ratio, with a control signal flat, not every such curve was filed as active; the % refers to the signal ratio)
Sequence of Peroxisome proliferator-activated receptor delta (Homo sapiens) (Q03181 whole entry, looked up): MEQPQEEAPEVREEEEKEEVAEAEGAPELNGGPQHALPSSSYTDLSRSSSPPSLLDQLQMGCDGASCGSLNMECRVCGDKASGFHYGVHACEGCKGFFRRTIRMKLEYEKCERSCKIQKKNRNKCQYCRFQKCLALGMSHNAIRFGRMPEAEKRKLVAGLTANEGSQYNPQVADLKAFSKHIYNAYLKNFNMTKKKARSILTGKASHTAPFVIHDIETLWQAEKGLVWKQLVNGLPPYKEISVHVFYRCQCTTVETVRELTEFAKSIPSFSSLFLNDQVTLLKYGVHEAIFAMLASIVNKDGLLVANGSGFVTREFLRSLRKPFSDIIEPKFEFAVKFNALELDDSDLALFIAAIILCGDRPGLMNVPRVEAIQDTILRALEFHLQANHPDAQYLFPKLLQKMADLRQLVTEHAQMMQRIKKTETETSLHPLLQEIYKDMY
Method in brief: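 Fluorescence from CCF4-loaded GeneBLAzer PPAR-delta-UAS-bla HEK293T cells (2 hrs RT loading) quantified reporter inhibition after an 18 hr, 37 C compound exposure across a titration.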

[7] = qHTS assay for small molecule antagonists of retinoid X receptor alpha signaling (AID 588546; active means well fitted inhibition curve with a large enough effect in the signal ratio, with a control signal flat, not every such curve was filed as active; the % refers to the signal ratio;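 further: cells stimulated with 9-cis-retinoic acid as agonist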); details: HEK293T RXRa-UAS-bla, beta-lactamase ratio, antagonist mode; measured here: W530 green channel, cytotoxicity proxy
Method in brief: (§1)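 Beta-lactamase reporter inhibition, read as CCF4 fluorescence ratio (ex 405, em 460/530 nm) after 2 h at RT. HEK293T UAS-bla cells, 2500/well, were stimulated with 9-cis-RA at 500 or 100 nM final alongside test compound for 18 h at 37 C.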

[8] = target: Retinoic acid receptor RXR-alpha (Homo sapiens) (UniProt P19793); experiment: as above; details: HEK293T RXRa-UAS-bla, beta-lactamase ratio, antagonist mode
Sequence of Retinoic acid receptor RXR-alpha (Homo sapiens) (P19793 whole entry, looked up): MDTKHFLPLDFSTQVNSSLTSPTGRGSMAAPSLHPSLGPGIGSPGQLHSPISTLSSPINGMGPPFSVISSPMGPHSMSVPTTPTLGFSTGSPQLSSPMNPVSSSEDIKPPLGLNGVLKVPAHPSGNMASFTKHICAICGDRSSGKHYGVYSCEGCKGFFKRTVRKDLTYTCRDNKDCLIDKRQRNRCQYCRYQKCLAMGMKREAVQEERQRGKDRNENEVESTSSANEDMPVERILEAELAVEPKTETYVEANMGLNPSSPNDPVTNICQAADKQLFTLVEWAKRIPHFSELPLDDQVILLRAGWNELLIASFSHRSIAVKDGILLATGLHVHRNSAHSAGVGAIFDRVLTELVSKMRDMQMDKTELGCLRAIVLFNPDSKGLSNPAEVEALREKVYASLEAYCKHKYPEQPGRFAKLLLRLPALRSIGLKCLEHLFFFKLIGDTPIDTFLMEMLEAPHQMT
Method in brief: as §1

[9] = target: Thyroid hormone receptor beta (Homo sapiens) (UniProt P10828); experiment: qHTS assay for small molecule antagonists of thyroid hormone receptor beta signaling (AID 588547; active means well fitted inhibition curve with a large enough effect in the signal ratio, with a control signal flat, not every such curve was filed as active; the % refers to the signal ratio;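 further: cells stimulated with 0.4 nM T3 agonist during compound exposure; series mostly up to about 77 µM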); details: TR-UAS-bla HEK293, beta-lactamase ratio, antagonist mode, 18 h
Sequence of Thyroid hormone receptor beta (Homo sapiens) (P10828 whole entry, looked up): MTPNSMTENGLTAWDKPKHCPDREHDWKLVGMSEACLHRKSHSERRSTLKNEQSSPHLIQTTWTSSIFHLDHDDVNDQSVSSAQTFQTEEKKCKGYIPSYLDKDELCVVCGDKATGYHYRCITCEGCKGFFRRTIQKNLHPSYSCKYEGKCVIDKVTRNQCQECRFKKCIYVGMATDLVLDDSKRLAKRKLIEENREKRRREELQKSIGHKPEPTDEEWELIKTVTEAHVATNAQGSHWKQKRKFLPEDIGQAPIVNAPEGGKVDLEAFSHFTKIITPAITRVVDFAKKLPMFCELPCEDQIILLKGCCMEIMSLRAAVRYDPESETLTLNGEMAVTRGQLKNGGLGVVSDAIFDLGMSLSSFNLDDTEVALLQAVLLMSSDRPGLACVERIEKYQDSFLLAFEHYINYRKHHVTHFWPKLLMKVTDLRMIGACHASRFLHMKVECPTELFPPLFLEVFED
Method in brief: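 TR-UAS-bla GripTite HEK293 cells in 2% charcoal/dextran FBS medium; compounds 0.59 nM to 92 uM with T3 at 0.4nM final, 18 h at 37 C. Beta-lactamase read by CCF4 fluorescence (460/530 nm); Hill fits gave IC50 and efficacy.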

[10] = target: phosphoglycerate mutase (Leishmania major) (UniProt Q4Q090); experiment: qHTS Validation Assay to Find Inhibitors of Phosphoglycerate Mutase (AID 504548); further: series mostly up to about 58 µM
Method in brief: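 Luminescent end-point read-out via Kinase-GloPlus after a 10-minute development. Reaction: 1.25nM Leishmania major PGAM with substrate and compound, 45 minutes at room temperature in TEA buffer (pH 7.6) with MgCl2 and Tween-20.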

[11] = target: DNA dC->dU-editing enzyme APOBEC-3G (Homo sapiens) (UniProt Q9HC16); experiment: qHTS for inhibitors of Vif-A3G interactions: Validation (AID 588379)
Method in brief: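 Yellow fluorescence (Ex 488, Em 500-530) of Vif-coexpressing HeLa A3G-eYFP cells, scanned by Acumen cytometer, reports blocked A3G degradation. Cells plated at 700/well overnight at 37 deg C before compound addition, then a further overnight compound incubation at 37 deg C.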

[12] = target: Peroxisome proliferator-activated receptor gamma (Homo sapiens) (UniProt P37231); experiment: qHTS assay for small molecule agonists of peroxisome proliferator-activated receptor gamma signaling (AID 588536; active means well fitted curve in the direction sought with a large enough effect in the signal ratio, with a control signal flat, not every such curve was filed as active; the % refers to the signal ratio)
Sequence of Peroxisome proliferator-activated receptor gamma (Homo sapiens) (P37231 whole entry, looked up): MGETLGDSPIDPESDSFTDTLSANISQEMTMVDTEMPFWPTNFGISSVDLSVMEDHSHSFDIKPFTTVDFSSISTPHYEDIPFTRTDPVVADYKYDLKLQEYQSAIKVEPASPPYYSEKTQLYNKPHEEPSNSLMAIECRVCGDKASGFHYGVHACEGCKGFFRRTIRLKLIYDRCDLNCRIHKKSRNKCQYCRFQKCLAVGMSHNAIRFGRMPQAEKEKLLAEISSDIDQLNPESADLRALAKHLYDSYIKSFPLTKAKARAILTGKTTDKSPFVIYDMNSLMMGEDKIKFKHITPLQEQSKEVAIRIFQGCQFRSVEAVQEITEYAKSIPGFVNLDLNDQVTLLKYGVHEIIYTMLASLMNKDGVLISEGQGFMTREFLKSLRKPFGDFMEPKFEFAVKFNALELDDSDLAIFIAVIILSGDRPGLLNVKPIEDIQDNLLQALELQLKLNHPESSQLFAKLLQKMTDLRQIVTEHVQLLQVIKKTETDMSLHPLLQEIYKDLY
Method in brief: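 Beta-lactamase reporter read-out: CCF4 fluorescence (ex 405, em 460/530 nm) after 2 h at RT. HEK293 GeneBLAzer cells were treated for 16 h at 37 C. Hill fits gave EC50 and efficacy versus 2 uM rosiglitazone (100%) and DMSO (0%).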

[13] = target: Peroxisome proliferator-activated receptor gamma (Homo sapiens) (UniProt P37231); experiment: qHTS assay for small molecule antagonists of peroxisome proliferator-activated receptor gamma signaling (AID 588537; active means well fitted inhibition curve with a large enough effect in the signal ratio, with a control signal flat, not every such curve was filed as active; the % refers to the signal ratio;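 further: reporter cells co-stimulated with 50 nM rosiglitazone agonist during compound treatment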)
Method in brief: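 Fluorescence at 460 and 530 nm (405 nm excitation) reported beta-lactamase cleavage of CCF4 after 2 h room-temperature loading. HEK293 reporter cells in 1% charcoal/dextran-treated FBS had received compound and rosiglitazone for 16 h.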

[14] = qHTS assay for small molecule agonists of retinoid X receptor alpha signaling (AID 588544; calls by dose curve); details: HEK293T RXRa-UAS-bla, beta-lactamase reporter, 18 h; 530 nm emission
[15] = target: Retinoic acid receptor RXR-alpha (Homo sapiens) (UniProt P19793); experiment: as above
[16] = target: Thyroid hormone receptor beta (Homo sapiens) (UniProt P10828); experiment: qHTS assay for small molecule agonists of thyroid hormone receptor beta signaling (AID 588545; calls by dose curve)
Method in brief: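 Beta-lactamase reporter activity under TR response element control is measured in HEK 293 cells after 18 hrs compound exposure. Signal is ratiometric CCF4 fluorescence, 460/530 nm.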

[17] = target: Vitamin D3 receptor (Homo sapiens) (UniProt P11473); experiment: qHTS assay for small molecule agonists of vitamin D receptor signaling (AID 588543; calls by dose curve)
Method in brief: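 Reporter cells (HEK293T, VDR-UAS-bla) were seeded in medium with 2% charcoal-stripped serum and incubated 5 h, then compounds in concentration series were added for 16 h at 37 °C. Stimulation was scaled between DMSO basal and 50 nM 1α,25-dihydroxyvitamin D3.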

[18] = target: Bile acid receptor (Homo sapiens) (UniProt Q96RI1); experiment: qHTS assay for small molecule antagonists of farnesoid X receptor signaling (AID 588526; calls by dose curve)
Method in brief: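 Antagonist mode: titrated compounds tested against chenodeoxycholic acid stimulation (normalized to 50 uM CDCA and DMSO) in GeneBLAzer HEK293T cells for 16 h. Beta-lactamase read by CCF4 fluorescence; IC50 from Hill fits.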

With C[C@@H]1CCC2[C@@H](C)[C@@H](O)O[C@@H]3O[C@@]4(C)CC[C@@H]1[C@@]23OO4 (some centres undefined) the Potency [1] was “inactive”.
For CCN(CC)Cc1cc(Nc2ccnc3cc(Cl)ccc23)ccc1O, the Potency [1] was “inactive”.
In the case of CC1(C)C(C=C(Cl)Cl)C1C(=O)OCc1cccc(Oc2ccccc2)c1 (centres undefined), the Potency [1] is reported as “inactive”, the Potency [2] is reported as “inactive” and the activation [3] is reported as 4.68% (inactive) [middle of 4 runs]. The outcome [4] was “inactive”, the outcome [5] was “inactive” and the outcome [6] was “inactive”. For the same molecule, the max response [7] was -5.2% [middle of 4 runs], the max response [8] was -8.16% (inactive) [middle of 4 runs] and the activity change % (negative = inhibition) [9] was 3.43% (inactive) [middle of 4 runs].
With COC(C(=O)C(O)C(C)O)C1Cc2cc3cc(OC4CC(OC5CC(O)C(O)C(C)O5)C(O)C(C)O4)c(C)c(O)c3c(O)c2C(=O)C1OC1CC(OC2CC(OC3CC(C)(O)C(O)C(C)O3)C(O)C(C)O2)C(O)C(C)O1 (centres undefined) the Potency [1] was “inactive”.
For COC(F)(F)C(Cl)Cl, the Potency [1] was “inactive”.
For CCCC(=O)Nc1ncnc2c1ncn2C1OC2COP(=O)(O)OC2C1OC(=O)CCC (centres undefined), the Potency [1] was “inactive”.
For CCCCC(C)(O)C/C=C/[C@H]1[C@H](O)CC(=O)[C@@H]1CCCCCCC(=O)OC (some centres undefined), the Potency [1] was “inactive”.
In the case of Nc1ncnc2c1ncn2[C@@H]1O[C@H](COP(=O)(O)OP(=O)(O)OP(=O)(O)O)[C@@H](O)[C@H]1O, the Potency [1] is reported as “inactive”.
For COc1ccc2c3c1O[C@H]1C[C@@H](O)C=C[C@@]31CCN(C)C2, the Potency [1] was “inactive”.
For C=C1C(=CC=C2CCC[C@@]3(C)[C@@H]2CC[C@H]3[C@H](C)CCCC(C)C)C[C@@H](O)C[C@@H]1O, the Potency [1] was 22.4 µM (active).
In the case of CC1=C(/C=C/C(C)=C/C=C/C(C)=C/C=C/C=C(C)/C=C/C=C(C)/C=C/C2=C(C)CCCC2(C)C)C(C)(C)CCC1, the Potency [1] is reported as “inactive”.
In the case of CC(=O)Oc1cc(C)c(OC(C)=O)c2ccccc12, the Potency [1] is reported as “inactive”.
For CN1Cc2c(N)cccc2C(c2ccccc2)C1 (centres undefined), the outcome [10] was “inactive”.
With Cc1c(C)c2c(c(C)c1O)CC[C@@](C)(CCC[C@H](C)CCC[C@H](C)CCCC(C)C)O2 the Potency [1] was “inactive” and the outcome [11] was “inactive”.
In the case of O=C(COc1ccc(Cl)cc1)OCCNC12CC3CC(CC(C3)C1)C2, the Potency [1] is reported as “inactive”.
With O=C1C(=O)c2ncccc2-c2cccnc21 the Potency [1] was 50.1 µM (active).
With CCC(=O)NCCC1CCc2ccc3c(c21)CCO3 (centres undefined) the Potency [1] was “inactive”.
In the case of O=C(O)CN(CCN(CC(=O)O)CC(=O)O)CC(=O)O, the Potency [1] is reported as “inactive”, the outcome [12] is reported as “inactive” and the outcome [13] is reported as “inactive”. The max response [14] was -4.26% and -8.64%, the outcome [15] was “inactive” and the max response [7] was -5.66% and -2.36%. The max response [8] was -4.8% (inactive) and -20.2% (inactive).
With CCOc1ccc2c(c1)C(C)=CC(C)(C)N2 the activity change, negative = inhibition [1] was -8.83% [at 11.4 µM] (inactive), the Potency [2] was “inactive” and the activation [3] was 15.4% (inactive). The outcome [4] was “inactive”, the outcome [16] was “inactive” and the activity change % (negative = inhibition) [9] was 8.54% (inactive).
In the case of Cc1ccccc1OCC(O)CNCCOc1ccc(C(N)=O)cc1 (centres undefined), the Potency [1] is reported as “inactive”.
For CC(NNC(=O)c1ccccc1)c1ccccc1 (centres undefined), the Potency [1] was “inactive”.
In the case of COCC(=O)Nc1cc(Sc2ccccc2)ccc1N=C(NC(=O)OC)NC(=O)OC, the Potency [1] is reported as “inactive”.
In the case of CC1(C)S[C@@H]2[C@H](NC(=O)Cc3ccccc3)C(=O)N2[C@H]1C(=O)O, the Potency [1] is reported as “inactive”.
With CCCCCCCC(=O)O the Potency [1] was “inactive”, the Potency [2] was “inactive” and the outcome [5] was “inactive”. For the same molecule, the outcome [12] was “inactive”, the outcome [17] was “inactive” and the max response [14] was 23.4% and -6.86%. For the same molecule, the outcome [15] was “inactive”, the outcome [16] was “inactive” and the max response [7] was -6.98% and -8.84%. The max response [8] was 18.1% (inactive) and 2.05% (inactive) and the activity change % (negative = inhibition) [9] was 8.96% (inactive) and 0.409% (inactive).
With NC1C2CN(c3nc4c(cc3F)c(=O)c(C(=O)O)cn4-c3ccc(F)cc3F)CC12 (centres undefined) the Potency [1] was “inactive”.
In the case of O=c1ccn([C@@H]2O[C@H](CO)[C@@H](O)[C@H]2O)c(=O)[nH]1, the outcome [11] is reported as “inactive”.
With CC1=C2[C@@H]([C@H](C)CC[C@H]2/C=C(\C)C(=O)O)[C@H](O)C1 the Potency [2] was “inactive”, the Potency [18] was “inactive” and the outcome [12] was “inactive”. For the same molecule, the max response [14] was 29.1%, the outcome [15] was “inactive” and the outcome [16] was “inactive”. The max response [7] was 6.79% and the max response [8] was -2.22% (inactive).
